# Out of some 2,100 compounds screened, about 760 (36%) were called active. Not all results are given here. Values without a mark were called inactive.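 The calls were made as follows: active = thallium-flux fluorescence traces judged by eye to show enhanced or reduced glutamate response, manual score 1 or -1, so both directions (some results past the limit were not filed as active); inactive = the rest, including fluorescent or raised-baseline compounds.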
# Experiment: thallium influx changes without GIRK channels – cell-based, HEK-293 rmGlu8, no GIRK, thallium flux, counter-screen for GIRK activator project, confirmation (AID 623868);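 also: extra codes mark interference with 3 for fluorescent and 4 for baseline rise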
# Settings: thallium flux fluorescence, at 10 µM, actives lie on both sides, codes: 1 enhancer, -1 blocker, 0 none, thallium stimulus containing EC20 glutamate
row,SMILES,manual score
1,CCOC(=O)C1=C(NC(=S)NC(=O)c2ccccc2)c2ccccc2CC1(C)C,0
2,O=C1CC(C(F)(F)C(F)(F)C(F)(F)F)=Nc2ccccc2N1,0
3,Cc1ccccc1NC(=S)NNC(=O)c1csc2c1CCC(C)C2 (stereo not drawn),1 (active)
4,CC(C)COn1c(=S)[nH]c2ccccc2c1=O,1 (active)
5,Cc1ccccc1-c1nc(CN2CCC(C(=O)NCc3ccco3)CC2)c(C)o1,0
6,CC12CCC(C(=O)N3CCCc4ccccc43)(CC1=O)C2(C)C (stereo not drawn),0
7,Cc1cc(NC(=O)CSc2nc(C3CC3)nc3sc(C)c(C)c23)no1,1 (active)
8,CC12CCC(C(=O)N(CSC(=S)N/N=C\c3ccccc3)C1=O)C2(C)C (stereo not drawn),1 (active)
9,N[C@@H](Cc1ccccc1)c1nnc(SCc2ccccc2F)o1,0
10,CCN(CC)c1ccc2cc(C=O)c(=O)oc2c1,3
11,Clc1ccc2c(c1)C(N1CCNCC1)Cc1ccccc1S2 (stereo not drawn),0
12,O=C(NC(=S)Nc1nc2c(ccc3ccccc32)s1)c1cccs1,1 (active)
13,Cc1ccccc1-c1nc(CN2CCC(C(=O)NCCCN3CC(C)CC(C)C3)CC2)c(C)o1 (stereo not drawn),0
14,O=C(Nc1ccccc1)c1ccccc1NS(=O)(=O)c1ccc(Cl)s1,0.5
15,COc1cccc(NC(=O)Nc2cccs2)c1,0
16,O=C(CSc1nc(-c2ccccc2)cc(=O)[nH]1)N1CCc2ccccc21,0
17,CCOC(=O)c1c2n(c3c(NCc4ccccc4)ncnc13)CCCC2,-1 (active)
18,O=C(CC(O)(C(F)(F)F)C(F)(F)F)Nc1ccc(Cl)c(Cl)c1,0
19,COc1ccc2nc(/N=C/c3c(C)[nH]n(-c4ccc(C)cc4)c3=O)sc2c1,1 (active)
20,COC(=O)c1sccc1NC(=O)CSc1ccccc1NS(=O)(=O)c1cc(Cl)ccc1Cl,1 (active)
21,CO/N=C(\Cn1ncc(N2CCCC2)c(Cl)c1=O)c1ccc(Cl)cc1,0
22,COc1ccccc1C1=Nn2c(nnc2C2CCCCC2)SC1,0

row,SMILES,manual score
1,C=CCOn1c(=O)c(-c2cccs2)[n+]([O-])c2ccccc21,3
2,Cc1cccc(NC(=S)NC(=O)c2ccco2)n1,1 (active)
3,CC1CCCN(Cc2cccc(Oc3ccccc3)c2)C1 (stereo not drawn),0
4,COc1ccc(N(CC(=O)NC2CCCC2)C(=O)Cn2nnc(-c3ccc(C)cc3)n2)cc1,0
5,NC(=O)COc1ccc(C2c3c(oc4ccccc4c3=O)C(=O)N2CC2CCCO2)cc1 (stereo not drawn),0
6,COC(=O)c1ccccc1NC(=S)NC(NC(=O)c1ccco1)C(Cl)(Cl)Cl (stereo not drawn),1 (active)
7,Oc1c(N=Nc2ccccn2)ccc2ccccc12,1 (active)
8,COc1ccc(C(C)n2c(C)c3c(C)nnc(C)c3c2C)cc1 (stereo not drawn),0
9,O=C(NC(=S)Nc1ccccc1N1CCCCC1)c1ccco1,0
10,CCCCNC(=S)N=Nc1c(O)n(Cc2ccccc2)c2ccccc12,1 (active)
11,O=C(Cc1csc(Nc2nc(=S)[nH]c3ccccc23)n1)NCc1ccccc1Cl,0
12,CC/C(=N\NC(=S)Nc1ccc(OC)cc1)c1ccc(OC(F)F)cc1,1 (active)
13,CCc1nnc(NC(=O)CSc2nnc(-c3c[nH]c4ccccc34)n2CC)s1,0
14,COC(=O)c1c(NS(=O)(=O)Cc2ccccc2)sc2c1CCCC2,1 (active)
15,O=C(N/N=C/c1ccc(Sc2ccccn2)o1)c1cc2ccccc2cc1O,1 (active)
16,Cc1ccc(C)n1-c1ccc(C(=O)NN)cc1,0
17,CC(C)Oc1cccc(C(=O)NC(=S)N2CCN(c3ccc(C(F)(F)F)cc3[N+](=O)[O-])CC2)c1,1 (active)
18,O=C(NC(=S)Nc1ccc(N2CCOCC2)cc1)c1ccco1,1 (active)
19,O=[n+]1c2c(n([O-])c3cc(F)c(N4CCCC4)cc31)CCC2,3
20,Cc1cccc(C)c1NC1=NC(=S)N(c2ccc(N(C)C)cc2)C1(C)C,1 (active)
21,COc1ccccc1N1CCN(C(=O)CCn2c(=O)[nH]c3ccsc3c2=O)CC1,0
22,Cc1ccc(-c2nnc(SCC(=O)Nc3cccc(C(=O)N4CCOCC4)c3)n2C)cc1,0

row,SMILES,manual score
1,Oc1cccc(Nc2nc(NCC3CCCO3)c3ccccc3n2)c1 (stereo not drawn),0
2,Nc1nc(Nc2ccccc2)nc(NCc2ccco2)c1[N+](=O)[O-],0
3,O=C(CN1C(=O)c2ccccc2C1=O)Nc1sc2c(c1C(=O)NCC1CCCO1)CCC2 (stereo not drawn),0
4,COC(=O)c1ccc(C(=O)NC(=S)Nc2nc3c(s2)CCCC3)cc1,1 (active)
5,Cc1ccc(C)c2[nH]c(=O)c(CN(CCN3CCCC3)C(=O)Nc3ccc(F)cc3)cc12,0
6,C/C(=N\NC(=O)c1ccccc1O)c1ccc(Br)s1,1 (active)
7,Clc1ccc(Cl)c(OCc2cc(-c3ccccc3Cl)on2)c1,0
8,CC(C)OC(=O)/C(=C/c1cccnc1)NC(=O)c1ccccc1,0
9,O=C(N/N=C/c1c(Cl)cccc1Cl)c1cccc(F)c1,0
10,O=C1NC(=S)/C(=C\c2ccc(-c3ccccc3Cl)o2)S1,3
11,CCCSc1nnc(Nc2ccccc2C)s1,0
12,CCOC(=O)CSc1cc(CSc2ccccc2)nc(-c2ccccc2)n1,0
13,CC(C)c1ccc(-c2noc(C3CCCN(S(C)(=O)=O)C3)n2)cc1 (stereo not drawn),0
14,Cc1ccc2c(CC(=O)NC3CCCc4ccccc43)coc2c1 (stereo not drawn),0
15,COC(=O)c1sc(NC(=S)NC(=O)c2ccccc2)nc1C,1 (active)
16,Cc1cc(NC(=O)CSc2nc3ccsc3c(=O)n2NC(=O)c2ccccc2)no1,0
17,CCc1ccc2nc(NC(=O)c3cc(C)on3)sc2c1,1 (active)
18,CC(C)Cn1cnc2sc3c(c2c1=N)CCCC3,0
19,COC(=O)c1c(NS(=O)(=O)c2ccc(C)cc2)sc2c1CCC(C)C2 (stereo not drawn),1 (active)
20,Cc1nc2nc(Cc3ccccc3)[nH]n2c(=O)c1Cc1ccccc1,0
21,CCOC(=O)C1=NN(C(=O)c2ccc(C)cc2)C(O)(c2ccc(Cl)cc2)C1 (stereo not drawn),1 (active)
22,CC1CCCC(n2c(=S)[nH]c3ccccc3c2=O)C1C (stereo not drawn),3

row,SMILES,manual score
1,CC1(C)Cc2ccccc2C(/C(=N\Nc2cccc(Cl)c2)C(N)=O)=N1,0
2,CCOC(=O)Cc1csc(NC(=O)Nc2ccccc2)n1,0
3,Cc1cccc(C(=O)NC(=S)NNC(=O)c2ccccc2Cl)c1,1 (active)
4,Oc1c(Cl)cc(Cl)c2c1NCCC2,0
5,CCNC(=S)N/N=C1\C(=O)c2cccc3cccc1c23,1 (active)
6,CCNC(=S)N/N=C(\C)c1ccc(Cl)s1,1 (active)
7,CC1CCc2nn(CC(=O)N3CCN(C(=O)c4ccco4)CC3)cc2C1 (stereo not drawn),0
8,COc1cccc(N(CC(=O)NCc2cccnc2)S(C)(=O)=O)c1,0
9,COc1cc(C)nc(N(Cc2ccccc2)S(=O)(=O)c2ccccc2)n1,0
10,Cc1ccc2nsnc2c1S(=O)(=O)Nc1cccc2nsnc12,1 (active)
11,Cc1nc(NCCc2ccc(S(N)(=O)=O)cc2)c2c(C)c(C)sc2n1,1 (active)
12,O=C(CSc1nc(-c2ccccc2)cc(C(F)(F)F)n1)NCCN1CCOCC1,0
13,Cc1ccc(-c2csc3nc[nH]c(=S)c23)cc1C,1 (active)
14,O=C(NC(=S)Nc1nc2ccccc2s1)c1ccco1,1 (active)
15,COC(=O)CSc1nc2ncccc2[nH]1,0
16,S=C(Nc1ccc(Cl)cc1Cl)Nc1ccccc1Oc1ccccc1,1 (active)
17,S=C(Nc1ccccc1Cl)Nc1ccc(Cl)cc1Cl,1 (active)
18,CC1CCN(c2ncccc2C(=O)O)CC1,0
19,N#CC1=C(N)SC(N)=C(C#N)C1CCc1ccccc1,0
20,CN(C)S(=O)(=O)c1cc(NC(=O)COC(=O)c2ccc3c(c2)OCO3)ccc1Cl,0
21,S=C1CCSc2ccc(Cl)cc2N1,1 (active)
22,Cc1sc2nc(C(C)C)nc(SCC(=O)NCc3ccco3)c2c1C,1 (active)

row,SMILES,manual score
1,CN(C)S(=O)(=O)c1cccc(NC(=S)Nc2ccc(Cl)cc2Cl)c1,1 (active)
2,O=C(/C=C/c1ccccc1)C1C(=O)c2ccccc2C1=O,1 (active)
3,O=C(NC(=S)Nc1ccc(Cl)cn1)c1cccs1,1 (active)
4,COc1ccc(C(=O)NC(=S)N2CCC(C)CC2)cc1,1 (active)
5,COc1ccc(C2CC(c3ccc(Cl)c(Cl)c3)Nc3nc(N)nn32)cc1 (stereo not drawn),0
6,COc1ccc(NC2=Nc3cccc4cccc2c34)cc1OC,0
7,O=C(NNc1ncc(C(F)(F)F)cc1Cl)c1c(Cl)cccc1Cl,0.5
8,Cc1cccc(NC(=S)NNC(=O)c2csc(C(C)C)c2)c1,1 (active)
9,CC(C)NS(=O)(=O)c1ccc(OCC(=O)Nc2ccc3c(c2)OCO3)c(Cl)c1,0
10,CC(Oc1ccc(Cl)cc1)C(=O)NNC(=S)NC(=O)c1ccco1 (stereo not drawn),1 (active)
11,COc1ccc2cc(C(=O)NCC(=O)O)sc(=O)c2c1OC,0
12,CN1C(=O)C2(C(C#N)=C(N)N(c3cc(Cl)cc(Cl)c3)C3=C2C(=O)CCC3)c2ccccc21 (stereo not drawn),-1 (active)
13,CCCn1c(=O)c2ccccc2n2c(SCCOc3ccccc3F)nnc12,-0.5
14,CC1(C)Cc2c(sc3[nH]c(=S)n(Cc4ccco4)c(=O)c23)CO1,1 (active)
15,CCc1cc(C(N)=O)c(NC(=O)c2ccc(OC)cc2)s1,0
16,COc1cc(NC(=O)Cc2cccs2)cc(OC)c1,0
17,CCc1cc(-c2n[nH]c(C)c2-c2nc3ccccc3n2C)c(O)c(CN2CCN(C)CC2)c1O,0
18,COc1ccc(C)cc1NC(=O)Nc1ccccc1,0
19,CCCC(=O)NC(c1cccs1)c1cc([N+](=O)[O-])c2cccnc2c1O (stereo not drawn),0
20,O=C(Nc1nc(-c2cc3ccccc3oc2=O)cs1)c1ccc(Br)o1,0
